Experimental data published in PubChem BioAssay.
Calls of active or inactive are those of the source.

Assays:
[1] = test system: Human papillomavirus type 1a protein E7 (residues 44-93); assay: HPV1a E7 fragment binders on microarrays, primary screen, biochemical, small-molecule microarray, residues 44-93, 635 nm fluorescence (AID 1108); settings: small-molecule microarray binding, fluorescence 635 nm; higher = more signal;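 also: E7 fragment applied at 1 µg/mL in TBST for 1 h at 4 C; score combines spot fluorescence with its signal to noise ratio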
[2] = modulators of HCV replicon luciferase signal, primary screen, HCV replication inhibitor project, Huh7 cells, luciferase reporter (AID 1109); settings: 48 h, higher = more signal;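 also: huh7 hepatoma cells harbouring a luciferase neomycin HCV replicon reporter; luciferase luminescence as measure of HCV replicon replication; test concentration not given here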
[3] = biological target: Left-right determination factor 2 (Homo sapiens) (UniProt O00292); assay: LEFTY2 binders on small-molecule microarrays, primary screen, biochemical, small-molecule microarray, 635 nm fluorescence scan (AID 1110); settings: LEFTY2 binding, higher = more signal
[4] = biological target: Calmodulin-1 (Homo sapiens) (UniProt P0DP23); assay: CALM1 binders on microarrays, EGTA buffer, profiling panel, biochemical, small-molecule microarray, Cy5-labelled CALM1 (AID 1111); settings: Cy5-CALM1 binding fluorescence, higher = more signal;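 also: labelled calmodulin applied in Tris saline Tween buffer holding calcium plus EGTA and DTT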
[5] = biological target: Calmodulin-1 (Homo sapiens) (UniProt P0DP23); assay: calcium-bound CALM1 binders on microarrays, profiling panel, artefact control for SMM control-protein annotation, biochemical, small-molecule microarray, Cy5-labelled CALM1, plus calcium (AID 1112); settings: Cy5-CALM1 binding fluorescence, higher = more signal;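 also: score merges spot fluorescence with signal to noise from triplicate slides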
[6] = small-molecule microarray binders of probe aWnt5a, primary screen, biochemical, biotinylated probe, 635/667 nm fluorescence (AID 1113); settings: higher = more signal;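 also: score merges 667 nm fluorescence intensity with signal-to-noise per printed feature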
[7] = small-molecule microarray binders of probe aShh, primary screen, biochemical, biotinylated probe, 635/667 nm fluorescence (AID 1114); settings: higher = more signal;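 also: probe is biotin-labelled aShh protein from a stem cell growth factor screen; measures binding of labelled protein to compounds printed on the slide; score merges feature fluorescence at 667 nm with signal-to-noise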
[8] = small-molecule microarray binders of probe aNog, primary screen, biochemical, biotinylated probe, 635/667 nm fluorescence (AID 1115); settings: higher = more signal;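 also: probe is biotinylated aNog protein used at 0.15 µg/mL for 1 h at 4 C; z-score combines 667 nm fluorescence of each spot with its signal to noise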
[9] = biological target: Torsin-1A-interacting protein 1 (Homo sapiens) (UniProt Q5JTV8); assay: LAP1 binders from COS7 cell lysate, primary screen, small-molecule microarray, 635/667 nm fluorescence (AID 1116); settings: COS7-hLAP1 lysate binding, 635 nm fluorescence, higher = more signal
[10] = biological target: Alpha-bungarotoxin (Bungarus multicinctus) (UniProt P60615); assay: alpha-bungarotoxin binders on microarray, profiling panel, artefact control for SMM control protein annotation, biochemical, small-molecule microarray, Alexa647 label, 635/667 nm fluorescence (AID 1117); settings: alpha-BTX-A647 binding fluorescence, higher = more signal
Albumin (Bos taurus) = Albumin (Bos taurus) (UniProt P02769); assay: bovine serum albumin binders on microarray, profiling panel, artefact control for SMM control protein annotation, biochemical, small-molecule microarray, Alexa647 label, 635/667 nm fluorescence (AID 1118); settings: BSA-A647 binding, fluorescence 635 nm, higher = more signal;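 also: score merges 667 nm emission intensity and signal-to-noise per printed compound spot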
[11] = small-molecule microarray binders of probe aXIP, primary screen, biochemical, NeuroSMM set, 635/667 nm fluorescence (AID 1119); settings: higher = more signal, called active from +8 up or from −8 down;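 also: probe is the protein aXip251-270 applied at 1 µg/mL to compound-printed slides; binding of probe to printed compounds measured as 667 nm fluorescence plus signal to noise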
[12] = small-molecule binders of probe aNOTCH3, primary screen, biochemical, small-molecule microarray, 635/667 nm fluorescence (AID 1120); settings: higher = more signal;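 also: probe is a biotin-tagged antibody raised against NOTCH3 rather than NOTCH3 protein; score merges spot fluorescence near 667 nm with spot signal to noise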
[13] = small-molecule binders of probe aNOTCH2, primary screen, biochemical, small-molecule microarray, 635/667 nm fluorescence (AID 1121); settings: higher = more signal;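 also: score merges feature fluorescence read at 667 nm with its signal to noise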
[14] = biological target: Carbonic anhydrase 2 (Homo sapiens) (UniProt P00918); assay: CAII small-molecule binders, profiling panel, biochemical, small-molecule microarray, Alexa647-labelled CAII (AID 1122); settings: CAII-A647 binding fluorescence, higher = more signal
[15] = COS7 lysate on small-molecule microarray, probe aHis, 635 nm (AID 1123); settings: COS7 cell lysate, fluorescence, higher = more signal;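 also: z-score combines 667nm fluorescence intensity with signal-to-noise per printed compound spot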
[16] = compound binding in COS7 lysate, probe aLAP1, primary screen, cell lysate, small-molecule microarray (AID 1124); settings: probe aLAP1, fluorescence, higher = more signal;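 also: lysate comes from COS7 cells expressing LAP1 and is applied at 0.3 µg/mL; score merges spot fluorescence near 667 nm with signal-to-noise over triplicate slides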
Sam68 (KHDRBS1) = assay: Sam68 small-molecule binders, primary screen, biochemical, small-molecule microarray, 635 nm fluorescence (AID 1125); settings: small-molecule microarray binding, higher = more signal;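 also: score merges 667 nm channel intensity with signal to noise over triplicate slides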
[17] = test system: Chordin-like protein 2 (CHRDL2); assay: CHRDL2 small-molecule binders, primary screen, biochemical, small-molecule microarray, 635 nm fluorescence (AID 1126); settings: small-molecule microarray binding, fluorescence 635 nm; higher = more signal;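 also: printed compound slides probed with Chrdl2 protein at 4 µg/mL for 1 h at 4 C; score merges 667 nm emission intensity with signal to noise over three replicate slides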
[18] = biological target: Concanavalin-A (Canavalia ensiformis) (UniProt P02866); assay: ConA small-molecule binders, primary screen, artefact control for SMM control protein annotation, biochemical, small-molecule microarray, Alexa647 label, 635 nm (AID 1127); settings: ConA-A647 binding fluorescence, higher = more signal;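 also: z combines 667 nm emission intensity with signal-to-noise across three replicate slides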
Chain of Concanavalin-A (Canavalia ensiformis) (P02866 whole entry, looked up): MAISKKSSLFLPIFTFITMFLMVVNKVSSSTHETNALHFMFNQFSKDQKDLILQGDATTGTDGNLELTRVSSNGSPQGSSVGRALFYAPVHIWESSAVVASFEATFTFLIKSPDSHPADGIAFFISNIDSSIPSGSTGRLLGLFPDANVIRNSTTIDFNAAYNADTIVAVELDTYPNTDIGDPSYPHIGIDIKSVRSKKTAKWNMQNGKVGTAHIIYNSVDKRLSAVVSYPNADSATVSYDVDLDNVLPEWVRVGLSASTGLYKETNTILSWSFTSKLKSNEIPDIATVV

Chain of Left-right determination factor 2 (Homo sapiens) (O00292 whole entry, looked up): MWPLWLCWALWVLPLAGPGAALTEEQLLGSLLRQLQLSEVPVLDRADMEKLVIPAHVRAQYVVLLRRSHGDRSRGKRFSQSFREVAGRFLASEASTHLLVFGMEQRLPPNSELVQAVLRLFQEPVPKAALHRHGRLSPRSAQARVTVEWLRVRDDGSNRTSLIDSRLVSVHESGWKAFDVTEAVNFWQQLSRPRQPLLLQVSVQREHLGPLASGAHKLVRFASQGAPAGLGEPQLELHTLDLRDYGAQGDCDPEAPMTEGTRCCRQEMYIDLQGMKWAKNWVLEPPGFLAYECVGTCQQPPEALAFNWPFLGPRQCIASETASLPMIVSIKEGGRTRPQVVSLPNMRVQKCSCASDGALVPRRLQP
Chain of Albumin (Bos taurus) (P02769 whole entry, looked up): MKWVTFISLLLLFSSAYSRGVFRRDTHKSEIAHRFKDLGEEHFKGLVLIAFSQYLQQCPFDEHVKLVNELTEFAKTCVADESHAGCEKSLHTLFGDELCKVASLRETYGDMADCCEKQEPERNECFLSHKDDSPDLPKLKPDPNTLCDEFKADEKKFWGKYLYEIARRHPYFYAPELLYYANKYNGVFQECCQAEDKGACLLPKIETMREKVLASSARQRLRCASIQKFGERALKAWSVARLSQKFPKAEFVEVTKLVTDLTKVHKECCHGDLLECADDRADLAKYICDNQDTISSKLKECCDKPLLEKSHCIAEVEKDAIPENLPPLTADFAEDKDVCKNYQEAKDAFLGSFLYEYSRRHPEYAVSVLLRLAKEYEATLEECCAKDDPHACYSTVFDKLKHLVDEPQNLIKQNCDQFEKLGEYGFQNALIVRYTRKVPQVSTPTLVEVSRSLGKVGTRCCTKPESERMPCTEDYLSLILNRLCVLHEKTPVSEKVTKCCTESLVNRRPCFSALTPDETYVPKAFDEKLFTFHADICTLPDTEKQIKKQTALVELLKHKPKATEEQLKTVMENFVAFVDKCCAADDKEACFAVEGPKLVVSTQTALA
Chain of Torsin-1A-interacting protein 1 (Homo sapiens) (Q5JTV8 whole entry, looked up): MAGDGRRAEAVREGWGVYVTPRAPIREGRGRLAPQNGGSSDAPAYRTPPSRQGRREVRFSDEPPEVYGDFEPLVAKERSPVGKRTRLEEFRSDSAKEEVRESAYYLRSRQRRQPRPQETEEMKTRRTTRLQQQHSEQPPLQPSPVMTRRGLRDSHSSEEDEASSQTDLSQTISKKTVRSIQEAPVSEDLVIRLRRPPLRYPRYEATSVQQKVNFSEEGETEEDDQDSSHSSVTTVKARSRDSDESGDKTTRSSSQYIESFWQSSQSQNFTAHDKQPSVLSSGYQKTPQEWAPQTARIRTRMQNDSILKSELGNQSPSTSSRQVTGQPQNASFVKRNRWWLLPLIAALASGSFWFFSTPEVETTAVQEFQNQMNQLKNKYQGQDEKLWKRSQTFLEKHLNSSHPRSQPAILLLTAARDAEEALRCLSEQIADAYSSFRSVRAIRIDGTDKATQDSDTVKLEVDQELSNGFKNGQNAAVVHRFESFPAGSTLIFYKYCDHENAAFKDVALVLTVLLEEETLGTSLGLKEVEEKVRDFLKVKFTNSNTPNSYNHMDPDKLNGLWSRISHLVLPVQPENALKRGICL
Chain of Alpha-bungarotoxin (Bungarus multicinctus) (P60615 whole entry, looked up): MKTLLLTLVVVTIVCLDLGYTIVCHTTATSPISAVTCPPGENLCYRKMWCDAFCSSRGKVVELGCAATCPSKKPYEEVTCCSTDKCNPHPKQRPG

SMILES | composite z-score [1] | z-score [2] | composite z-score [3] | composite z-score [4] | composite z-score [5] | composite z-score [6] | composite z-score [7] | composite z-score [8] | composite z-score [9] | composite z-score [10] | composite z-score (Albumin (Bos taurus)) | composite Z-score [11] | composite z-score [12] | composite z-score [13] | composite z-score [14] | composite z-score [15] | composite z-score [16] | composite z-score (Sam68 (KHDRBS1)) | composite z-score [17] | composite z-score [18]
COc1cc(CO)cc(I)c1O[C@H]1C=C(C(=O)NCCO)C[C@@H](N(CC2CCCCC2)C(=O)c2cc3ccccc3oc2=O)[C@@H]1O | -0.376 | 0.806 | 0.252 | 0.0059 | -0.857 | -0.185 | -0.0904 | -0.446 | 0.646 | -0.431 | -0.0129 | 0.577 (inactive) | 0.0158 | -0.12 | -0.0979 | 0.14 | 0.379 | -0.461 | 0.538 | 0.358
C=CCN(C(=O)C1N(c2ccc(CCO)cc2)C(=O)C2C(C(=O)O)C3C=CC21O3)C(C)(C)C (stereo not given) | -0.266 | 0.333 | -2.38 | -0.428 | 0.966 | -0.287 | -0.27 | -0.219 | 1.71 | -2.69 | -1.21 | -0.12 (inactive) | -0.549 | -0.171 | 0.971 | 1.42 | -0.262 | -1.24 | -4.23 | -3.08
COCCOC(=O)N1C(=O)[C@@]2(c3cc(C#CCCO)ccc31)[C@H](c1ccc(OCCO)cc1)N1[C@H](c3ccccc3)[C@H](c3ccccc3)OC(=O)[C@H]1[C@@H]2C(=O)NC[C@H](O)c1ccccc1 | 1.39 | -1.13 | 0.795 | 0.969 | 0.003 | -0.001 | -0.0904 | -0.213 | 1.29 | 1.05 | -0.525 | 0.463 (inactive) | 0.272 | -0.146 | 0.484 | 1.78 | 0.54 | 1.29 | 0.716 | 1.05
CO[C@H]1COC(=O)[C@@H](C)NC(=O)CC=C[C@@H](C)[C@H](OC)COC(=O)CC=C[C@@H]1C | -0.0307 | -0.355 | 1.39 | -1.88 | -2.99 | -0.202 | -0.153 | -0.559 | -0.0099 | -1.47 | -0.731 | 1.16 (inactive) | -0.0679 | -0.201 | -0.576 | -0.724 | -0.517 | 0.32 | 1.46 | -1.28
CCOC(=O)C[C@H]1[C@H](OC(=O)c2cc3ccccc3oc2=O)[C@@H](NC(=O)C2CCCCC2)c2cc(OCCCO)ccc2N1C(=O)c1ccc2ccccc2n1 | 1.03 | -0.26 | 0.4 | 0.242 | -0.137 | -0.0721 | 0.225 | -0.188 | 0.767 | 0.131 | 0.596 | -0.0789 (inactive) | -0.0311 | -0.115 | 0.0744 | 0.801 | -0.108 | 1.06 | 0.544 | 0.953
CC(C)[Si]1(C(C)C)OCc2cc(C3CC3)nc(-c3ccccc3)c21 | -0.84 | -0.222 | -0.231 | -1.23 | -0.183 | -0.15 | -0.09 | -0.0841 | -0.694 | -0.249 | -0.613 | -0.536 (inactive) | -0.295 | -0.12 | 0.112 | -0.57 | -0.683 | -0.124 | -0.161 | -0.26
C[N+](C)(C)CCCCNC(=O)[C@@H]1C[C@@H]2C(=O)N3CCC[C@H]3C(=O)N2[C@@H]1c1cccc(OCCO)c1 | -0.745 | 0.0741 | 1.14 | -0.794 | 0.658 | -0.162 | -0.0626 | -0.0645 | 1.62 | 1.16 | -0.486 | 2.6 (inactive) | -0.199 | -0.153 | 0.678 | 0.538 | 0.248 | 1.04 | 1.04 | 0.909
C=CC[C@@]1(C(=O)N2CCOCC2)N=C(c2ccc(OCCCO)cc2)O[C@@H]1c1ccccc1 | 0.0433 | -0.802 | -0.464 | 0.0981 | 0.0806 | -0.166 | -0.184 | 0.34 | 1.68 | 2.84 | 0.18 | 0.0379 (inactive) | -0.223 | -0.327 | 0.716 | 2.17 | -0.108 | -0.157 | -0.796 | -0.226
Cc1ccc(S(=O)(=O)N2[C@@H](c3ccccc3)C(C(=O)O)=CC[C@H]2c2ccccc2)cc1 | 0.433 | 0.498 | -0.363 | 0.526 | 0.355 | 0.0317 | -0.0709 | 0.109 | -0.701 | 0.317 | 0.508 | 1.47 (inactive) | -0.0647 | -0.0771 | 0.837 | 2.33 | 0.498 | 0.702 | -0.439 | 0.0991
C=CCNC(=O)[C@H]1[C@@H]2C(=O)O[C@@H](c3ccccc3)[C@@H](c3ccccc3)N2[C@@H](c2ccc(O)cc2)[C@]12C(=O)Nc1ccc(C#CCNC(N)=O)cc12 | 0.0632 | 0.567 | -0.84 | -0.439 | -0.0701 | -0.161 | -0.467 | 0.0863 | 0.239 | 0.543 | -0.273 | 0.593 (inactive) | -0.174 | 0.12 | 0.78 | 0.789 | 0.0128 | 0.213 | -1.02 | -0.649
